Out of some 310,000 compounds screened, about 11,000 (3.5%) were called active. About 8% were inconclusive and are not listed. The list comes from a sample in which actives are over-represented; it also holds similar structures and randomly drawn compounds. Where a call stands in place of a potency, no number is given. Values without a mark were called inactive. The call rests on the fitted dose curve; in most records, active means well fitted inhibition curve with a large enough effect; inconclusive means small, poorly fitted or top-dose-only effect, or effect the other way; inactive means flat fitted curve, though single readings scatter.
Assay: VP16 counterscreen qHTS for inhibitors of ROR gamma transcriptional activity;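 further: Gal4-VP16 expression switched on by copper sulfate through the metallothionein promoter; nearly all actives have a fitted effect of over 50% in size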
Conditions: Drosophila S2 Gal4-VP16 UAS-luciferase, luminescence, 20 h; series mostly up to 53.6 µM
Potency means the concentration at half of the fitted maximal effect.

Row | SMILES | Potency | activity, negative = inhibition
1 | Cc1ccc(NC(=S)NCCN2CCOCC2)cc1 | inactive | –
2 | CC(=O)Nc1ccc(NC(=O)[C@@H](NC(=O)c2cccc(C)c2)C(C)C)cc1 | inactive | –
3 | COc1cnc(-c2ccccn2)nc1Oc1ccc(C(C)(C)C)cc1 | 12.6 µM (active) | –
4 | O=C(c1ccccc1)c1ccc(C(=O)N2CCN(c3ccccc3)CC2)cc1 | inactive | –
5 | O=c1[nH]c(/C=C\c2cccc(C(F)(F)F)c2)nc(O)c1[N+](=O)[O-] | inactive | –
6 | CCCCCCC(=O)N(O)C1CC(=O)N(c2ccccc2)C1=O (stereo unspecified) | 5.01 µM (active) | –
7 | COc1ccc(-c2cn3cccnc3n2)cc1 | inactive | –
8 | O=C(N/N=C/c1cc([N+](=O)[O-])ccc1O)/C(=C\c1cccs1)NC(=O)c1ccccc1 | 10 µM (active) | –
9 | CC(=O)NCCc1nc2cc(NC(=O)c3ccccc3)ccc2n1C | inactive | –
10 | CC(=O)[C@@]12O[C@@H]1C[C@H]1[C@@H]3CC[C@H]4C[C@@H](O)CC[C@]4(C)[C@H]3CC[C@@]12C | inactive | –
11 | CC1CCCN(S(=O)(=O)c2ccc(C(=O)Nc3nnc(-c4ccncc4)o3)cc2)C1 (stereo unspecified) | inactive | –
12 | O=C1N/C(=N\N=C\c2ccco2)SC1Cc1ccc(F)cc1 (stereo unspecified) | 4.47 µM (active) | –
13 | CN(C)CCCNC(=S)NCc1ccc(Cl)cc1 | inactive | –
14 | COc1ccc(-c2csc(Nc3ccccn3)n2)cc1 | – | -8.73% [at 10 µM]
15 | CN(C)S(=O)(=O)c1ccc(NC(=O)COC(=O)c2n[nH]c3ccccc23)cc1 | 8.91 µM (active) | –
16 | Cc1cc(=O)n2[nH]c(-c3cccc(Cl)c3)cc2n1 | inactive | –
17 | COc1ccc(C(=O)NC(=S)Nc2ccc(Cl)cn2)cc1OC | 12.6 µM (active) | –
18 | COc1cccc(Cn2c(=O)cnc3cncnc32)c1 | inactive | –
19 | O=C(Cc1nc2ccccc2[nH]c1=O)c1ccc(Cl)cc1 | inactive | –

Row | SMILES | Potency | activity, negative = inhibition
20 | CC(C)(C)OC(=O)N/N=C/c1cn(-c2ccccc2)nc1-c1cccnc1 | inactive | –
21 | O=C(Nc1nc2ccc([N+](=O)[O-])cc2s1)c1ccc(S(=O)(=O)N2CCCc3ccccc32)cc1 | 3.98 µM (active) | –
22 | O=C(NNC(=S)NCc1ccccc1)c1ccc(OC(F)F)cc1 | inactive | –
23 | COc1cccc(OC)c1C(=O)Nc1c(C(=O)N2CCN(c3ccccn3)CC2)oc2ccccc12 | inactive | –
24 | COc1ccccc1OCc1ccc(C(=O)NC(C)c2ccccc2)o1 (stereo unspecified) | inactive | –
25 | C=C1/C(=C\C=C2\CCCC3(C)C2CCC3C(C)/C=C/C(O)C2CC2)CC(O)CC1O (stereo unspecified) | 12.6 µM (active) | –
26 | O=C(CN1CCCC1)Nc1sc2c(c1C(=O)Nc1ccccc1)CCCC2 | 10 µM (active) | –
27 | Clc1cccc(CN2COc3c(cc(Cl)c4cccnc34)C2)c1 | 1.41 µM (active) | –
28 | COc1cc(OC)c2c(-c3cccc(-c4cccc(N)c4)c3)cc(=O)oc2c1 | 10 µM (active) | –
29 | Cc1cccc(C(=O)NCCCN(C)CCCNC(=O)c2cccc(C)c2)c1 | inactive | –
30 | CCOc1c(OC)cccc1C(=O)NCC1(c2ccccc2)CCCC1 | inactive | –
31 | O=C(Nc1cccc(Cl)c1)Nc1nnc(-c2ccccc2)o1 | inactive | –
32 | Cc1cccc(NC(=O)c2sc(-c3ccccc3)nc2-c2ccc([N+](=O)[O-])cc2)c1 | inactive | –
33 | Cc1c(C(=O)N/N=C/c2ccccc2)[nH]c2c([N+](=O)[O-])cccc12 | inactive | –
34 | COC(=O)c1ccc(CSc2ccccc2C)o1 | inactive | –
35 | O=C(NCCc1ccc(Cl)cc1Cl)c1cc([N+](=O)[O-])c[nH]c1=O | inactive | –
36 | Cc1cc(S(=O)(=O)c2cc3ccc(O)c(C)c3oc2=O)ccc1F | inactive | –
37 | O=C(O)c1ccc(NC(=O)c2cn(-c3ccccc3)nc2-c2ccc(Cl)cc2)cc1 | inactive | –
38 | Cc1ccc(NC(=S)NCc2ccccc2Cl)c(C)c1 | 5.01 µM (active) | –

Row | SMILES | Potency | activity, negative = inhibition
39 | Fc1ccccc1Cn1cnc(NC(=S)NCCc2ccccc2)n1 | inactive | –
40 | Fc1cc(F)c2nc(N3CCOCC3)sc2c1 | inactive | –
41 | O=C(Nc1ccccc1N1CCCCC1)c1cccc(F)c1 | inactive | –
42 | OC(COc1ccc(Br)cc1)CN1CCCC1 (stereo unspecified) | inactive | –
43 | Cc1ccc(CNS(=O)(=O)c2ccc3c(c2)N(C)CCO3)cc1 | inactive | –
44 | COCCNC(=O)COc1ccc(N(C)S(=O)(=O)c2ccc3ccccc3c2)cc1 | inactive | –
45 | CCCCCCCCn1c2c(c(=N)c3c1CCC3)CCCC2 | 2.51 µM (active) | –
46 | COC(=O)c1c(NC(=O)c2ccc(S(=O)(=O)N3CCOCC3)cc2)sc2c1CCN(C(C)C)C2 | inactive | –
47 | COc1cc(OC)cc(C(=O)NCCSCc2ccc(Cl)cc2)c1 | inactive | –
48 | Cn1nccc1C(=O)N1CCCC(C(=O)c2ccc(Oc3ccccc3)cc2)C1 (stereo unspecified) | inactive | –
49 | Cc1cccc(N2CCN(S(=O)(=O)c3ccc(-c4cc(C)no4)s3)CC2C)c1 (stereo unspecified) | inactive | –
50 | Cc1ccc(/C=C2/SC(=S)N(CCC(=O)NCCCN3CCOCC3)C2=O)cc1 | inactive | –
51 | O=C(Cc1ccccc1)N1N=C(c2ccncc2)CC1(O)C(F)(F)F (stereo unspecified) | inactive | –
52 | Cc1ccc(/C=N/NC(=O)CSc2ccccn2)o1 | inactive | –
53 | O=C(COc1ccc(Cl)cc1)Nc1ccc2c(c1)OCO2 | inactive | –
54 | COc1cc(/C=N/NC(=O)c2ccccc2)ccc1OS(=O)(=O)c1ccccc1 | inactive | –
55 | CC(=O)c1ccc(NC(=O)CCNS(=O)(=O)c2cc(Br)cnc2N)cc1 | inactive | –
56 | O=C(CC(=O)Nc1ccc(Cl)c(Cl)c1)N/N=C/c1ccc(O)cc1 | inactive | –

Source: PubChem BioAssay AID2546 (National Center for Advancing Translational Sciences (NCATS), 2010)
